Data as given in PubChem BioAssay (NCI).
This is part of a sample that, as a whole, favours compounds with a hit. Of some 83,000 tested, about 20% had one in any assay.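 Treatment: one concentration, 48 hours, 96-well format. Scoring: percent growth, with anything below 10 considered active.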 Unmarked numbers belong to inactive results. Calls of active or inactive are those of the source.

Test system: MDA-MB-468 breast
Assay: NCI-60 one-dose screen, 48 h (100 = growth as untreated, 0 = no growth, -100 = all killed)
Settings: 10 µM unless noted

Row | SMILES | growth
1 | Cc1cn(-c2cc(NC(=O)c3cncc(C#Cc4cnc5ccc(OCCCS(C)(=O)=O)nn45)c3)cc(C(F)(F)F)c2)cn1 | -22.5% (active)
2 | OCCN1CCN(c2nc(Nc3ccc(-c4nc5ccccc5[nH]4)cc3)c3cn[nH]c3n2)CC1 | -82.3% (active)
3 | CCn1cc(C2NC(=O)c3cc(F)ccc3N2)c2cccc(Cl)c21 (centres undefined) | 7.04% (active)
4 | CN(C)Cc1ccc(O)c(C(=O)O)c1 | 106%
5 | Clc1ccccc1/C=C/c1nn2c(-c3ccncc3)nnc2s1 | 97.4%
6 | CC(C)CSc1ncnc2nc[nH]c12 | 104%
7 | CCCCCCCc1n(Cc2ccc3ccccc3c2)c2ccccc2[n+]1Cc1ccc2ccccc2c1 | -69.6% (active)
8 | Nc1ncc(-c2ccc(NS(=O)(=O)c3ccc(Cl)c(Cl)c3)cc2)[nH]1 | 90.1%
9 | COc1ncc(-c2ccc3nccc(-c4ccnnc4)c3c2)cc1NS(=O)(=O)c1ccc(F)cc1F | -73% (active)
10 | COc1ccc2c(c1)c(-c1nc(-c3c[nH]c4ncccc34)cs1)cn2C | -5.16% (active)
11 | N#C/C(=C\c1ccc(-c2ccc(Cl)cc2)o1)c1ccc(Cl)cc1 | 82.2%
12 | Cc1ccc(C)n1-c1ccsc1C(=O)NNC(=O)C(Cl)Cl | 103%
13 | COc1ccc(C2=Nc3c(N)nc(N)nc3NC(c3cccc(Nc4ccnc5cc(C(F)(F)F)ccc45)c3)C2)cc1 (centres undefined) | 46.1%
14 | O=c1cc(-c2ccccc2)oc2cc(OCc3cn(Cc4ccc(F)cc4)nn3)cc(O)c12 | 53.9% [100 µM]
15 | Cc1ccc(C)c(NC2=C(Cl)C(=O)c3nc(C)ccc3C2=O)c1 | -73.5% (active)
16 | O=C(Nc1nc2ccccc2s1)Nc1ccc([N+](=O)[O-])cc1Cl | 89.9%
17 | CCc1cc2n(n1)-c1ncc(C(=O)OC)cc1Oc1ccccc1-2 | 95.2%
18 | CC(C)CCC[C@@H](C)[C@H]1CC[C@H]2[C@@H](Nc3ccc(O)cc3)CCC[C@]12C | -13.8% (active)
19 | CC(C)CCSc1nc(Nc2ccccc2)c(C#N)c(-c2ccccc2)n1 | 43.4%
20 | CN(C)C(=O)OCc1nc2c(N3CCOCC3)nc(-c3ccccc3)nc2n1C | -61.1% (active)
21 | [Cu+].[NH-][C@H]1C[N-]C(=O)[C@H]([C@H]2CCN=C(N)N2)[N-]C(=O)/C(=C\NC(N)=O)[N-]C(=O)[C@H](CNC(=O)C[C@@H](N)CCCN)[N-]C(=O)[C@H](CO)[N-]C1=O | 96.2%
22 | Cc1nc2cc(Nc3nc(NCCO)nc(Nc4ccc(F)cc4)n3)ccc2n1Cc1ccccc1 | 99.2%
23 | C=C1C(=O)O[C@H]2[C@H]1CC/C(COC(=O)c1ccc(Br)cc1)=C\CC[C@@]1(C)O[C@@H]21 | -23.1% (active)
24 | Cc1cccc(-c2nnc(SCC(=O)Nc3ncc(Cc4ccccc4)s3)n2N2C(=O)CSC2=S)c1 | 62.1%
